Giardia FBPA inh: qHTS Assay for Inhibitors of Fructose-1,6-bisphosphate Aldolase from Giardia Lamblia | AID 2451, 2010 | Potency, µM (top dose mostly 59.6 µM), most hits filed as inhibitors | purified Giardia FBPA | 290,000 tested, 0.71% active; further: nearly all actives have a fitted effect of over 55% in size
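Giardia FBPA (40 nM reagent) was preincubated 10 min at RT with compound (up to 57.5 uM final), then substrate plus GAPDH/TPI/NAD/arsenate coupling system with diaphorase/resazurin was added; resorufin fluorescence (525/598 nm) was read after 20 min.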
LmPK inhibitor: qHTS Assay for Inhibitors of Leishmania Mexicana Pyruvate Kinase (LmPK); AID 1721, 2009; Q27686; Potency, µM (titrated, usually from 57.5 µM), most hits filed as inhibitors; 290,000 tested, 0.37% active; purified LmPK, Kinase-Glo ATP luminescence, 1 h
Target sequence (Q27686 whole entry, looked up): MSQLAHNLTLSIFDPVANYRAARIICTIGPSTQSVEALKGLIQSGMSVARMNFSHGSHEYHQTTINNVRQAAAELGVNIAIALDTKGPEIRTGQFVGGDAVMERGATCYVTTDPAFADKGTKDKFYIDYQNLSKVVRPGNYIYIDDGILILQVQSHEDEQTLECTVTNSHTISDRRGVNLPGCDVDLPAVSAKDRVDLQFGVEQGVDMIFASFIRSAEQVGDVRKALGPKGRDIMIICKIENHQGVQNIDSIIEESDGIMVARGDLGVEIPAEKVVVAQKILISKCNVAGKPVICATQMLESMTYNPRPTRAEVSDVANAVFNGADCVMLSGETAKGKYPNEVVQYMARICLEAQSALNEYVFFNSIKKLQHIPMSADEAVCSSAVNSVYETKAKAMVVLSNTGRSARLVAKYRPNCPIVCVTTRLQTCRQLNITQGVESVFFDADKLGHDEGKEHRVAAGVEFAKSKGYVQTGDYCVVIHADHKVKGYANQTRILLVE
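ATP generated from ADP (0.1 mM) and PEP (0.5 mM) by 0.1 nM LmPK over 1 h at room temperature (pH 7.2 imidazole buffer) was detected by coupled luciferase luminescence. Values were normalized to uninhibited and no-enzyme wells.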
TbPYK inhibitor: qHTS of Trypanosoma Brucei Inhibitors | pyruvate kinase (Trypanosoma brucei), Q57TT1 | TbPYK enzyme, Kinase-Glo Plus ATP luminescence, 45 min | Potency, µM (top dose mostly 76.8 µM), most hits filed as inhibitors | 410,000 tested, 0.12% active | AID 624173, 2012; further: nearly all actives have a fitted effect of over 50% in size
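Activity of T. brucei pyruvate kinase was followed by Kinase-Glo Plus luminescence after the enzyme reacted 45 min at room temperature with 130 uM ADP (final) and substrate. Test compounds were added before ADP at multiple concentrations.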
CHX counter: Cycloheximide Counterscreen for Small Molecule Inhibitors of Shiga Toxin | AID 2314, 2010 | max response, % | 300,000 tested, 12% active | cell reporter, cycloheximide protein synthesis inhibition counterscreen; in the data active means max response mostly above about 13%, no sharp cut-off; inactive means mostly below about 14%; further: read at 38.3 µM for the half of the compounds with a filed dose
RE007 growth inh: qHTS Assay for Inhibitors of the HIV-1 protein Vpr; S. pombe RE007 Vpr strain, BacTiter-Glo ATP luminescence, 24 h; Potency, µM (series often up to 92.2 µM), most hits filed as inhibitors; 360,000 tested, 0.21% active; active means well fitted falling curve with a large enough effect; inconclusive means small, poorly fitted or top-dose-only effect; inactive means no such curve, though single readings can be large or run the other way; further: nearly all actives have a fitted effect of over 50% in size
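Fission yeast strain RE007, carrying one chromosomally integrated HIV-1 vpr copy, was seeded at OD 0.01 in PMG+AL medium with 23 nL pinned compound. After 24 h at 30 °C and 99% humidity, viability was read by BacTiter-Glo luminescence.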
Shiga inhibitor: A qHTS for Small Molecule Inhibitors of Shiga Toxin; Vero cells, Shiga toxin protein synthesis inhibition reporter; inhibition, % at 38.7 µM; 290,000 tested, 9.2% active; AID 2315, 2010; in the data active means inhibition mostly above about 28%, no sharp cut-off; inactive means mostly below about 43%
Large screens that a line does not name were inactive. The sample as a whole holds a higher share of hits than the screen did. Unless noted, the call rests on the fitted dose curve; in most records, active means well fitted curve in the direction sought with a large enough effect; inconclusive means small, poorly fitted or top-dose-only effect, or another doubt; inactive means no such curve, though single readings can be large; an effect the other way counts as inactive or inconclusive.

O=C(COC(=O)/C=C/c1ccco1)Nc1ncc(Cl)cc1Cl	none
O=C(COc1cc2oc(=O)c3c(c2cc1Cl)CCC3)Nc1cccnc1	CHX counter 28
Cn1c(N)c(C(=O)COC(=O)c2cc(S(=O)(=O)NCc3ccccc3)ccc2O)c(=O)n(C)c1=O	none (no result: Giardia FBPA inh, LmPK inhibitor, CHX counter, Shiga inhibitor)
CCOC(=O)c1sc(=NC(=O)COc2ccc(Cl)cc2)n(C)c1C	none
Cc1ccc2nc(-c3ccc(NC(=S)NC(=O)C(C)C)cc3)sc2c1	CHX counter 53, Shiga inhibitor 84
COCC1CCN(C(=O)c2ccc3oc(CCc4ccccc4)nc3c2)C1 (configuration not stated)	none (no result: Giardia FBPA inh, LmPK inhibitor, CHX counter, Shiga inhibitor)
Nc1nc2ncccn2c1-c1ccc(C(F)(F)F)cc1	none (no result: Giardia FBPA inh, LmPK inhibitor, TbPYK inhibitor, CHX counter, Shiga inhibitor)
COc1cc(/C=N/NC(=O)CSc2ccccn2)ccc1O	none
Cc1nc(C)c(-c2csc(NCc3ccccc3)n2)s1	CHX counter 33
COc1cc(-c2nnc(-c3ccco3)o2)ccc1OCc1ccccc1	CHX counter 38.7, Shiga inhibitor 58.7
O=C(/C=C/Nc1ccc(Nc2ccccc2)cc1)c1cccs1	CHX counter 63, Shiga inhibitor 103
Cn1cccc1CC(=O)N/N=C/c1ccc(Cl)cc1	CHX counter 16, Shiga inhibitor 26
COc1ccc(C(CNC(=O)c2cccc(NS(=O)(=O)c3ccccc3)c2)N(C)C)cc1 (configuration not stated)	CHX counter 16 (no result: Giardia FBPA inh)
Cc1ccc2sc(N3CCN(C(=O)C4COc5ccccc5O4)CC3)nc2c1C (configuration not stated)	none (no result: Giardia FBPA inh, LmPK inhibitor, CHX counter, RE007 growth inh, Shiga inhibitor)
COc1ccc(OC)c(-c2nnc(-c3ccc(C)o3)o2)c1	CHX counter 36
COC(=O)Cc1ccc(NC(=O)c2ccc(C)c(C)c2)cc1	CHX counter 45.1, Shiga inhibitor 51.2 (no result: TbPYK inhibitor)
Cc1nc2ccc(S(=O)(=O)Nc3ccc(-c4nc5cccnc5s4)cc3)cc2s1	CHX counter 37, Shiga inhibitor 49
CCOC(=O)c1sc(=NC(=O)c2cccc(OC)c2)n(C)c1C	CHX counter 36, Shiga inhibitor 59
NS(=O)(=O)c1ccc(NC(=O)CN2CCCc3ccccc32)cc1	none
CCOc1ccc(/C=N/NC(=O)c2ccccc2NC(=O)c2ccc(OC)cc2)cc1	CHX counter 60, Shiga inhibitor 45
COc1ccc(/C=N/NC(=O)c2ccn[nH]2)cc1Cn1cc([N+](=O)[O-])cn1	CHX counter 23, Shiga inhibitor 59
COc1ccc2cc3cc(C(=O)N(C)C4CCCCC4)oc3nc2c1	CHX counter 30, Shiga inhibitor 77 (no result: Giardia FBPA inh)
COCCCNC(=O)CN1C(=O)COc2ccc(S(=O)(=O)N3CCCC3)cc21	none (no result: Giardia FBPA inh, LmPK inhibitor, CHX counter, RE007 growth inh, Shiga inhibitor)
Cc1ccc(Cl)cc1NC(=O)CN1C(=O)C(C)(C)c2cc(S(=O)(=O)N3CCCCC3)ccc21	none (no result: Giardia FBPA inh, LmPK inhibitor, CHX counter, RE007 growth inh, Shiga inhibitor)
O=C(NCc1ccccn1)C(=O)Nc1ccccc1	CHX counter 23, Shiga inhibitor 67
O=C(c1cc2cc(Cl)ccc2[nH]1)N1CCN(Cc2ccc3c(c2)OCO3)CC1	Giardia FBPA inh inconclusive, CHX counter 13.3
CN(C)/C=C/C(=O)c1ccc(Br)cc1	CHX counter 26, Shiga inhibitor 61
C[C@H](N)Cc1cnc[nH]1	none (no result: LmPK inhibitor, TbPYK inhibitor, CHX counter, RE007 growth inh, Shiga inhibitor)
CCOC(=O)C(CCc1ccccc1)NC(C)C(=O)N1Cc2cc(OC)c(OC)cc2CC1C(=O)O (configuration not stated)	none (no result: LmPK inhibitor, RE007 growth inh)
COc1cccc(OC)c1C1=CC(=O)C[C@H](c2ccc3c(c2)OCO3)C1	none (no result: Giardia FBPA inh, LmPK inhibitor, CHX counter, Shiga inhibitor)
CCCC[C@@H]1CCCO[C@@](C(=O)NCC2CC2)(C(F)(F)F)C1	none (no result: LmPK inhibitor, TbPYK inhibitor, RE007 growth inh)
CC(=O)Nc1ccc(S(=O)(=O)N(C)CC(=O)OC(C)C(=O)NC2(C#N)CCCCC2)cc1 (configuration not stated)	none (no result: Giardia FBPA inh, LmPK inhibitor, CHX counter, Shiga inhibitor)
C=CCn1c(-c2ccc(N)cc2)nc2ccccc21	Shiga inhibitor 50
Cn1c(O)c(N=NC(=O)c2ccco2)c2ccccc21	CHX counter 44, Shiga inhibitor 145
O=C(Cn1cc(C(=O)c2cccs2)c2ccccc21)Nc1ccc(Br)cc1	none (no result: Giardia FBPA inh, LmPK inhibitor, CHX counter, RE007 growth inh, Shiga inhibitor)
Cc1cc(C)cc(NC(=O)C(=O)NCc2ccccn2)c1	none
O=C(Nc1ccccc1)C1C2/C=C\CCCCC21 (configuration not stated)	CHX counter 19.3, Shiga inhibitor 43.4
Oc1ccc(Oc2ccc(Oc3ccc(O)cc3)cc2)cc1	CHX counter 17 (no result: Shiga inhibitor)
C/C(=N/NC(=O)Cc1cccc2ccccc12)c1cccs1	none
O=C(Nc1cccc(F)c1)/C(=C\c1cccnc1)NC(=O)c1ccco1	none
O=[n+]1cc(-c2ccccc2)n([O-])c2c1CCCCC2	CHX counter 15.6
CC(=O)Nc1nnc(COc2ccc(Cl)cc2)s1	CHX counter 57, Shiga inhibitor 92
O=C(NNC(=O)c1cc(Cl)nc2ccccc12)c1ccccc1F	none (no result: Giardia FBPA inh, LmPK inhibitor, CHX counter, Shiga inhibitor)
COc1ccc(-c2nc3sc(CCNC(=O)c4ccc(C(C)(C)C)cc4)c(C)n3n2)cc1	none (no result: Giardia FBPA inh, LmPK inhibitor, CHX counter, RE007 growth inh, Shiga inhibitor)
CCOc1ccc(C2=Nc3ccccc3C(c3ccc(N4CCOCC4)cc3)=NN2)cc1	CHX counter 46, Shiga inhibitor 163
COc1cccc(CNC(=O)C(C)n2ncn3cccc3c2=O)c1OC (configuration not stated)	none (no result: Giardia FBPA inh, LmPK inhibitor, CHX counter, RE007 growth inh, Shiga inhibitor)
COC(=O)c1sc(N)c(C(=O)OC)c1COC(=O)C12CC3CC(CC(O)(C3)C1)C2	none
CCc1ccc(Nc2nc(-c3cc4cccc(OC)c4oc3=O)c(CC)s2)cc1	none (no result: Giardia FBPA inh, LmPK inhibitor, CHX counter, RE007 growth inh, Shiga inhibitor)
Cc1ccc(S(=O)(=O)N(C)C[C@@H]2OCc3cnnn3CCCC(=O)N([C@H](C)CO)C[C@@H]2C)cc1	none (no result: Giardia FBPA inh, LmPK inhibitor, CHX counter, Shiga inhibitor)
COc1ccc(N2C(=O)c3ccccc3NC2c2ccc(OC)c(COc3ccccn3)c2)cc1 (configuration not stated)	CHX counter 16
Cc1cc(N/N=C/c2ccccc2F)nc(NCc2ccccc2)n1	none
COc1ccc(-n2nc3cc(C)c(NC(=S)NC(=O)c4ccccc4C)cc3n2)cc1	CHX counter 30.3, Shiga inhibitor 111.8
CCc1nc(SCc2nnc(-c3ccc(C)cc3)o2)c2c(C)c(C)sc2n1	none (no result: Giardia FBPA inh, LmPK inhibitor, CHX counter, Shiga inhibitor)
COc1ccc(NC(=O)c2ccc(C(=O)c3ccccc3)o2)cc1	CHX counter 30
COc1ccc(N2CCN(C(=O)C(C)n3c(=O)cc(C(F)(F)F)c4c(C)nn(C)c43)CC2)cc1 (configuration not stated)	none (no result: Giardia FBPA inh, LmPK inhibitor, CHX counter, RE007 growth inh, Shiga inhibitor)
COc1cccc2sc(Nc3nc(-c4cc5ccccc5oc4=O)cs3)nc12	none
CCCn1nnc(NC(=O)Cc2ccccc2)n1	none

Screening results from PubChem.
